Data reported in the supplement of paper PMC11537057.
Where a name gives a salt, the structure may show the parent alone. ± gives the standard deviation of the averaged measurements. Whole data set: some 1,700 compounds, median “cell number in HSV-1-infected wells relative to infected DMSO wells (H2B-RFP signal)” near 100, cut for the highest 2% near 140. The sample as a whole holds a higher share of the highest values than the screen did.

System: A549 infected with HSV-1
Assay: cell number in HSV-1-infected wells relative to infected DMSO wells (H2B-RFP signal); higher = more surviving cells (uninfected or antiviral-protected wells give about 200%; low = toxicity)
Details: 10 µM; 48 h; MOI: 0.1
Experimental: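 Selleck FDA-approved library (L1300) screened in duplicate at 10 µM on A549 H2B-mRuby cells in 384-well plates, infected with HSV-1 strain 17 YFP-ICP4 at MOI 0.1 one hour before drug addition. Imaged after 2 days at 37°C. Cell growth (H2B-RFP) and infection (ICP4-YFP) are expressed as % of DMSO-treated wells. Hits: growth >90% and infection <20% of DMSO.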

SMILES | cell number in HSV-1-infected wells [%]
C#Cc1cccc(Nc2ncnc3cc4c(cc23)OCCOCCOCCO4)c1 [Icotinib] | 113 ± 1.4
CCCCCCCCN=c1ccn(CCCCCCCCCCn2ccc(=NCCCCCCCC)cc2)cc1 [Octenidine Dihydrochloride] | 14.6 ± 4.9
CC(=O)OCC(CCn1cnc2cnc(N)nc21)COC(C)=O [Famciclovir] | 104 ± 3.7
Nc1nc(O)c2ncn(CCC(CO)CO)c2n1 [Penciclovir] | 205 ± 4.4
OC[C@H]1O[C@@H](O[C@@H]2[C@@H](CO)OC(O)(CO)[C@H]2O)[C@H](O)[C@@H](O)[C@H]1O (mixture of isomers) [Lactulose] | 115 ± 1.3
CN1CCN(C(c2ccccc2)c2ccccc2)CC1 [Cyclizine 2HCl] | 153 ± 28
CN1CCC(OC(c2ccccc2)c2ccccc2)CC1 [Diphenylpyraline HCl] | 98.9 ± 17
C(=C\c1ccccc1)/CN1CCN(C(c2ccccc2)c2ccccc2)CC1 [Cinnarizine] | 117 ± 4.5
C[N+](C)(C)CCO.O=C([O-])C(O)C(O)C(=O)O (centres undefined) [Choline bitartrate] | 124 ± 12
COc1cc(C2Oc3cc([C@H]4Oc5cc(O)cc(O)c5C(=O)[C@@H]4O)ccc3OC2CO)ccc1O (some centres undefined) [Silibinin] | 95.4 ± 7
C=C[C@@H]1C[C@]1(NC(=O)[C@@H]1C[C@@H](Oc2ncc(OC)c3ccc(Cl)cc23)CN1C(=O)[C@@H](NC(=O)OC(C)(C)C)C(C)(C)C)C(=O)NS(=O)(=O)C1CC1 [Asunaprevir] | 94.5 ± 22
CCCCc1nc(C)c(CC(=S)N(C)C)c(=O)n1Cc1ccc(-c2ccccc2-c2nnn[nH]2)cc1 [Fimasartan] | 88.2 ± 16
Cc1cn(-c2cc(NC(=O)c3ccc(C)c(Nc4nccc(-c5cnccn5)n4)c3)cc(C(F)(F)F)c2)cn1 [Radotinib] | 64.4 ± 25
N[C@@H](Cc1c[nH]c2ccc(O)cc12)C(=O)O [5-hydroxytryptophan (5-HTP)] | 121 ± 13
CC1(C)CCC(C)(C)c2cc(NC(=O)c3ccc(C(=O)O)cc3)ccc21 [Tamibarotene] | 143 ± 7.9
O=C(O)c1ccc(NC(=O)[C@H](Cc2ccc(O)cc2)NC(=O)c2ccccc2)cc1 [Bentiromide] | 101 ± 29
C=C(c1ccc(C(=O)O)cc1)c1cc2c(cc1C)C(C)(C)CCC2(C)C [Bexarotene] | 85.7 ± 8.3
CCN(CC)C(=O)N1CCN(C)CC1 [Diethylcarbamazine citrate] | 89.5 ± 22
NC(=NCCCCCCN=C(N)N=C(N)Nc1ccc(Cl)cc1)N=C(N)Nc1ccc(Cl)cc1 [Chlorhexidine?2HCl] | 9.11 ± 0.6
O=c1[nH]c(=O)n([C@H]2C[C@H](O)[C@@H](CO)O2)cc1F [Floxuridine] | 53.3 ± 3.6
Nc1nc(Cl)nc2c1ncn2[C@H]1C[C@H](O)[C@@H](CO)O1 [Cladribine] | 42.1 ± 4.5
O=c1[nH]c(=O)n([C@H]2C[C@H](O)[C@@H](CO)O2)cc1I [Idoxuridine] | 175.6 ± 1.1

SMILES | cell number in HSV-1-infected wells [%]
Nc1ncn([C@@H]2O[C@H](CO)[C@@H](O)[C@H]2O)c(=O)n1 [Azacitidine] | 98.3 ± 4.2
Nc1ncn([C@H]2C[C@H](O)[C@@H](CO)O2)c(=O)n1 [Decitabine] | 166 ± 12
Cc1cn([C@@H]2C[C@@H](O)[C@H](CO)O2)c(=O)[nH]c1=O [Telbivudine] | 102 ± 8.7
CC[C@H](C)C(=O)O[C@H]1C[C@H](O)C=C2C=C[C@H](C)[C@H](CC[C@@H](O)C[C@@H](O)CC(=O)O)[C@H]21 [Pravastatin sodium] | 95.3 ± 16
NC(=O)c1cn(Cc2c(F)cccc2F)nn1 [Rufinamide] | 120 ± 12
C[C@H]1CNCCCN1S(=O)(=O)c1cccc2cncc(F)c12 [Ripasudil (K-115) hydrochloride dihydrate] | 114 ± 7
N#Cc1cc(-c2n[nH]c(-c3ccncc3)n2)ccn1 [Topiroxostat] | 111 ± 12
Cc1ncc([N+](=O)[O-])n1CC(C)O (centres undefined) [Secnidazole] | 99.4 ± 14
NS(=O)(=O)c1cc2c(cc1Cl)N=CNS2(=O)=O [Chlorothiazide] | 114 ± 25
C1N2CN3CN1CN(C2)C3 [Methenamine] | 124 ± 25
COc1ccc2cc(CCC(C)=O)ccc2c1 [Nabumetone] | 97.7 ± 6.2
CN1CCN(CCCN2c3ccccc3Sc3ccc(Cl)cc32)CC1 [Prochlorperazine dimaleate salt] | 124 ± 49
CN1CCN(CCCN2c3ccccc3Sc3ccc(Cl)cc32)CC1 [Prochlorperazine Dimaleate] | 163 ± 4.8
CN1CCN(CCCN2c3ccccc3Sc3ccc(C(F)(F)F)cc32)CC1 [Trifluoperazine 2HCl] | 57.5 ± 10
OCCN1CCN(CCCN2c3ccccc3Sc3ccc(Cl)cc32)CC1 [Perphenazine] | 86.76 ± 0.7
CC(C)C(=O)OCC(=O)[C@@]12O[C@H](C3CCCCC3)O[C@@H]1C[C@H]1[C@@H]3CCC4=CC(=O)C=C[C@]4(C)[C@H]3[C@@H](O)C[C@@]12C [Ciclesonide] | 120 ± 13
Cc1onc(-c2c(Cl)cccc2Cl)c1C(=O)N[C@@H]1C(=O)N2[C@@H]1SC(C)(C)[C@@H]2C(=O)O [Dicloxacillin Sodium] | 146 ± 32
Cc1onc(-c2c(F)cccc2Cl)c1C(=O)N[C@@H]1C(=O)N2[C@@H]1SC(C)(C)[C@@H]2C(=O)O [Flucloxacillin sodium] | 111 ± 11
Cc1onc(-c2ccccc2Cl)c1C(=O)N[C@@H]1C(=O)N2[C@@H]1SC(C)(C)[C@@H]2C(=O)O [Cloxacillin Sodium] | 114 ± 15
C[C@]12CC[C@@H]3c4ccc(O)cc4C[C@@H](CCCCCCCCC[S+]([O-])CCCC(F)(F)C(F)(F)F)[C@H]3[C@@H]1CC[C@@H]2O (some centres undefined) [Fulvestrant] | 74.6 ± 24
C[C@@H](O)[C@H]1C(=O)N2C(C(=O)O)=C(S[C@@H]3CN[C@H](CNS(N)(=O)=O)C3)[C@H](C)[C@H]12 [Doripenem Hydrate] | 98.3 ± 14
C[C@@H](O)[C@H]1C(=O)N2C(C(=O)O)=C(S[C@@H]3CN[C@H](CNS(N)(=O)=O)C3)[C@H](C)[C@H]12 [Doripenem] | 124 ± 13
